“And” between values parts separate entries of the source, which are not always exact repeats. Equal values may be shown once. Some structures have more than one record in an assay (separate samples or runs), and their calls can disagree. The source made the active and inactive calls.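 The calls were made as follows, unless noted: active = inhibition at or above 50% relative to wild type and mutant plate controls; inactive = inhibition below 50%.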 Residues, ends and D or L forms follow the SMILES beside them.
Assays:
[1] = inhibitors of TNFa-induced NFkB p65 translocation, primary screen, imaging, HUVEC, MLSMR starter and 10KST1 sets (AID 438;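 active = inhibition above 20% together with a positive visual image hit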;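 also: compound added about 3h40 before a 20 min TNFalpha stimulation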;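 as to inhibition: signal is the nuclear over cytoplasmic p65 intensity ratio per well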); settings: HUVEC TNFa-induced p65 nuclear translocation; cell count: measured here: nuclei count (cytotoxicity indicator), at 2.08 µM unless noted; inhibition: at 2 µM, stronger effect = higher value unless noted
[2] = inhibitors of mutant huntingtin aggregation, primary screen, imaging, exon1htt(103Q)mCFP cells, high-content imaging (AID 483;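 active = visual image review flags a hit and inhibition of aggregation exceeds 20%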;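 also: compound exposure lasted 3 days before fixation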;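 as to nuclei count: percent of the per-plate median nuclei count of sample wells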); settings: exon1htt(103Q)mCFP cell line, aggregate imaging, at 2 µM; inhibition of aggregation: stronger effect = higher value; nuclei count: measured here: cell count, toxicity
[3] = inhibitors of E-selectin induction by TNFa, primary screen, imaging, HUVEC, immunofluorescence, MLSMR starter and 10KST1 sets (AID 487;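 active = visually confirmed hit in the image check and inhibition above 20%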;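 as to inhibition: signal is fraction of cell area covered by stained E-selectin grains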;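 as to nuclei count: 100% = median nuclei count of all wells on the same plate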); settings: HUVEC TNFalpha-induced E-selectin immunofluorescence imaging, at 2 µM; inhibition: stronger effect = higher value; nuclei count: measured here: cell number, toxicity
[4] = DUSP6 inhibitors restoring Erk phosphorylation by chemical complementation, primary imaging in DUSP6-transfected HeLa (AID 609;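 active = compounds giving at least 50% inhibition in the cell-based MKP-3 phosphatase rescue imaging test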;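 as to inhibition: phospho-Erk level distribution per well compared with pooled transfected vehicle control wells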); settings: HeLa MKP-3 transfected, phospho-Erk imaging KS statistic, at 10 µM
[5] = target: Dual specificity protein phosphatase 6 (Homo sapiens) (UniProt Q16828); experiment: as above; settings: HeLa MKP-3 transfected, phospho-Erk imaging KS statistic, at 10 µM, stronger effect = higher value
[6] = target: Voltage-gated potassium channel subunit beta-2 (Rattus norvegicus) (UniProt P62483); experiment: KvBeta enzyme negative modulators, primary screen, biochemical, NADPH fluorescence (AID 622;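 active = fluorescence slope higher than the sample average by over 3 SD, cut at about -0.22 in these data, passing the limit was not always enough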;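 also: slope of raw intensity against log time taken from 70 to 1610 s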); settings: recombinant KvBeta, 4-cyanobenzaldehyde reduction, at 10 µM, stronger effect = higher value
[7] = target: Voltage-gated potassium channel subunit beta-2 (Rattus norvegicus) (UniProt P62483); experiment: KvBeta positive modulators, primary screen, biochemical, NADPH fluorescence (AID 623;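 active = NADPH fluorescence slope more negative than the mean of all samples by about 3 SD, 99.7% confidence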;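 also: fluorescence intensity change per second fitted from 20 to 320 s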); settings: Recombinant KvBeta, NADPH fluorescence decrease slope, 10 min; at 10 µM; stronger effect = lower value
[8] = target: Alpha-2C adrenergic receptor (Homo sapiens) (UniProt P18825); experiment: modulators of alpha2C/GIRK thallium flux, primary screen, cell-based, HEK293 alpha2C/GIRK1/2 (AID 624;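 active = fluorescence slope after compound addition differing from the mean of all screened samples at 99.7% confidence, in either direction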;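 also: slope of fluorescence ratio to pre-addition baseline per second over 15 to 24 s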); settings: thallium flux BTC fluorescence, at 10 µM, actives lie on both sides
[9] = inhibitors of larval lipid processing in zebrafish, primary screen, whole organism, PED6 fluorescence, gall bladder and intestine (AID 686;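 active = a full or partial loss of lipid-probe fluorescence in the fish gall bladder, intestine or both, judged by eye; inactive = no fluorescence loss, or compound toxic to the fish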;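 also: larvae 5 to 7 days old with five fish per well; signal comes from phospholipase A2 cleavage of quenched PED6 carried via bile; overnight exposure to compound and PED6 before scoring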); settings: Zebrafish larvae PED6 lipid processing, fluorescence scoring
[10] = inhibitors of Chlamydomonas gravitaxis, primary screen, whole organism, Chlamydomonas reinhardtii, WT vs cilia-less mutant, absorbance, 96-well (AID 463189); settings: OD600 absorbance, 2 days, at 10 µM, stronger effect = higher value;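 also: 0% = wild type cc124 cells in DMSO and 100% = ciliumless bld1 mutant cells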
[11] = inhibitors of Sendai virus-induced IRF3 signaling, primary screen, TLR/RLR signaling modifier project, cell-based, Sendai virus stimulus, luciferase, 10K MLSCN set (AID 602276;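 active = inhibition at or above 50% at 10 µM; inactive = inhibition below 50%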;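 also: firefly luciferase from ISG56 promoter only with Renilla not read in this screen; 0% = Sendai virus plus DMSO and 100% = medium plus DMSO without virus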); settings: HEK293 RL24 IRF3 luciferase reporter, at 10 µM, stronger effect = higher value
[12] = inhibitors of poly I:C-induced TLR3 signaling, primary screen, cell-based, poly I:C stimulus, luciferase, 10K MLSCN set (AID 602277;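 active = inhibition of the reporter signal at or above 50%; inactive = inhibition below 50%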); settings: HEK293-TLR3 RL24 IRF3 luciferase reporter, at 10 µM, stronger effect = higher value
[13] = measured here: cell density z-score
[14] = measured here: nuclear c-Myc green intensity z-score
[15] = measured here: nuclear pErk red intensity z-score, stronger effect = higher value

Dual specificity protein phosphatase 6 (Homo sapiens), sequence (Q16828 whole entry, looked up): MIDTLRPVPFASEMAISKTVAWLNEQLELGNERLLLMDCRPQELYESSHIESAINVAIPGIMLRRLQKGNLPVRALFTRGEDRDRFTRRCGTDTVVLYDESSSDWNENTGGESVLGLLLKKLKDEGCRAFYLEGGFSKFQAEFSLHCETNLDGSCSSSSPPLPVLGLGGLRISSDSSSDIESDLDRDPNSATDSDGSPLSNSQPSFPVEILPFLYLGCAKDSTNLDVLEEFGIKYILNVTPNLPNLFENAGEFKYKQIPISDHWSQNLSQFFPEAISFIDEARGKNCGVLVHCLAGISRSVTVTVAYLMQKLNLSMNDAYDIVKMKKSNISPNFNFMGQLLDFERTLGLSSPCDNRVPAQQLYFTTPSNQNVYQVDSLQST
Voltage-gated potassium channel subunit beta-2 (Rattus norvegicus), sequence (P62483 whole entry, looked up): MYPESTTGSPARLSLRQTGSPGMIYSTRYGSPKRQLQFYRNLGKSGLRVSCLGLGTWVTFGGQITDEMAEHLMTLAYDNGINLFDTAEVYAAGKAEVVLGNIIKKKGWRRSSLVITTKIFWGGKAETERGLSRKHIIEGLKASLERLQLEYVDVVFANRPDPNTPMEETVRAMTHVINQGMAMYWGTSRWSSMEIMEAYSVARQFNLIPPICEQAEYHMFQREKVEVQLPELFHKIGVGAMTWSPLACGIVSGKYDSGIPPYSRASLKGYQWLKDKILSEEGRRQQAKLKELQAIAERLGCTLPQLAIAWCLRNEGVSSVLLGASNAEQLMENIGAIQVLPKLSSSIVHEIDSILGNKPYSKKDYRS
Alpha-2C adrenergic receptor (Homo sapiens), sequence (P18825 whole entry, looked up): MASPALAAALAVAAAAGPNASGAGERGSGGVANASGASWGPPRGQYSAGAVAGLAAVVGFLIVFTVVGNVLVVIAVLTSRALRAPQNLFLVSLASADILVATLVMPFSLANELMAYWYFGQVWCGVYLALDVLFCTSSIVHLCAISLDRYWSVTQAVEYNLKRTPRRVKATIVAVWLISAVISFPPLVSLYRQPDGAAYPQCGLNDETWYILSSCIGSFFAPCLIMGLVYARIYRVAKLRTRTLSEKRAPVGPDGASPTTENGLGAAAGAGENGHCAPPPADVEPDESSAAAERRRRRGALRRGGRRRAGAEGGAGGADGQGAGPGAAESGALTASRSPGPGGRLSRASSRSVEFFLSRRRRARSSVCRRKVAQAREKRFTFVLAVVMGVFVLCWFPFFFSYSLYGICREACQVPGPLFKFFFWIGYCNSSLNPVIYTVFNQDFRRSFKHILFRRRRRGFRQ

Row | Compound | cell count [1] | inhibition [1] | inhibition of aggregation [2] | nuclei count [2] | inhibition [3] | nuclei count [3] | z-score [4, 13] | z-score [4, 14] | z-score [4, 15] | inhibition [5] | fluorescence slope [6] | NADPH fluorescence slope [7] | slope [8] | outcome [9] | inhibition [10] | inhibition [11] | inhibition [12]
1 | CC(CCc1ccccc1)NC(C)C(O)c1ccc(O)cc1 (centres undefined) | 697 | 2% (inactive) | 19.5% (inactive) | 96.6% | -54.5% (inactive) | 119% | -0.115 | -1.79 | -1.46 | 10.2% (inactive) | -0.468 (inactive) | 4.8e-05 (inactive) | 0.00919 (inactive) | inactive | 8.38% (inactive) and -4.76% (inactive) | -11.1% (inactive) | 12% (inactive)
2 | CN1C[C@H](CNC(=O)OCc2ccccc2)C[C@@H]2c3cccc4c3c(cn4C)C[C@H]21 | 603 | 2.7% (inactive) | -59.5% (inactive) | 111% | -32.3% (inactive) | 110% | -0.59 | -0.701 | 1.38 | 1.38% (inactive) | -0.508 (inactive) | -3.6e-06 (inactive) | 0.0041 (inactive) | inactive | 0.679% (inactive) and 168% (active) | 1.55% (inactive) | 23.4% (inactive)
3 | O=c1[nH]c2ccccc2n1C1CCN(CCCC(c2ccc(F)cc2)c2ccc(F)cc2)CC1 | 544 | -2.2% (inactive) |  |  | -26.6% (inactive) | 108% | -0.698 | 0.151 | -0.248 | 5.42% (inactive) | -0.556 (inactive) | -6.4e-05 (inactive) | 0.00493 (inactive) | inactive | -5.72% (inactive) and -16.1% (inactive) | 18.5% (inactive) | 10.5% (inactive)
4 | O=c1[nH]c(=O)n(CCc2ccccc2)c(O)c1C=NCCN1CCNCC1 | 554 | -4% (inactive) | -1.9% (inactive) | 109% | -30.7% (inactive) | 123% | -0.452 | -0.273 | -0.327 | -3.5% (inactive) | -0.348 (inactive) | 2e-05 (inactive) | 0.0061 (inactive) | inactive | -4.22% (inactive) | 18.3% (inactive) | 21.6% (inactive)
5 | O=c1[nH]c(=O)n(Cc2ccco2)c(O)c1C=NCCCn1ccnc1 | 506 | -1.7% (inactive) | 4.4% (inactive) | 89.9% | -104% (inactive) | 123% | 0.638 | -0.867 | 0.884 | -0.584% (inactive) | -0.334 (inactive) | -2.4e-05 (inactive) | 0.00606 (inactive) | inactive | 14.1% (inactive) | 8.16% (inactive) | 21.1% (inactive)
6 | COc1ccc2[nH]cc(CCN(C)C)c2c1 | 560 | -3.3% (inactive) | -16.8% (inactive) | 95.6% | -34% (inactive) | 102% | -0.633 | 0.535 | 0.345 | 3.59% (inactive) | -0.516 (inactive) | 1.6e-07 (inactive) | 0.00666 (inactive) | inactive | 12.8% (inactive) and -9.88% (inactive) | 7.44% (inactive) | 13.2% (inactive)
7 | C[C@H]1CCC/C=C/C2C[C@H](O)CC2[C@H](O)/C=C/C(=O)O1 (some centres undefined) | 647 | 83.2% (active) | -436% (inactive) | 0.6% | 94.9% (active) | 120% | -0.283 | 0.495 | -0.185 | 23.4% (inactive) | -0.473 (inactive) | -3.1e-05 (inactive) | 0.00536 (inactive) | inactive; toxic | 155% (active) | -44.8% (inactive) | 83% (active)
8 | CCOC(=O)c1cc2c(cn1)[nH]c1ccccc12 | 594 | -2.5% (inactive) | 2% (inactive) | 102% | -12.8% (inactive) | 110% | -0.332 | -1.06 | -1.1 | 1.48% (inactive) | -0.368 (inactive) | 7.4e-07 (inactive) | 0.00544 (inactive) | inactive | -6.97% (inactive) | -4.33% (inactive) | -27.3% (inactive)
9 | C#CCN(C)C(C)Cc1ccccc1 (centres undefined) | 624 | -1.1% (inactive) | 13.6% (inactive) | 96.7% | -90.1% (inactive) | 124% | -0.521 | 1.36 | 0.296 | 8% (inactive) | -0.447 (inactive) | -7.1e-05 (inactive) | 0.00486 (inactive) | inactive | 10.4% (inactive) | 16.5% (inactive) | 40.6% (inactive)
10 | CN1CCN(C(=O)OC2c3nccnc3C(=O)N2c2ccc(Cl)cn2)CC1 (centres undefined) | 563 | -7.6% (inactive) | -7% (inactive) | 109% | -132% (inactive) | 114% | -0.576 | -1.54 | 0.116 | 3.45% (inactive) | -0.501 (inactive) | -7.3e-05 (inactive) | 0.00689 (inactive) | inactive | 4.29% (inactive) and -9.06% (inactive) | 15.5% (inactive) | 43.6% (inactive)
11 | C#C[C@]1(O)CC[C@H]2[C@@H]3CCC4=CC(=O)CC[C@]4(C)[C@H]3CC[C@@]21C | 605 | 4.5% (inactive) | -1.7% (inactive) | 104% | -96.4% (inactive) | 120% | 0.928 | -0.272 | -0.147 | 19% (inactive) | -0.469 (inactive) | -5.4e-05 (inactive) | 0.00473 (inactive) | inactive | -7.99% (inactive) | 9.99% (inactive) | 37.9% (inactive)
12 | [N-]=[N+]=CC(=O)OC[C@H](N)C(=O)O | 594 | -4% (inactive) | -0.4% (inactive) | 104% | -25.7% (inactive) | 133% | -0.1 | -0.513 | -0.992 | 25.1% (inactive) | -0.53 (inactive) | 2.4e-05 (inactive) | 0.00503 (inactive) | inactive | -8.35% (inactive) | 16.7% (inactive) | 21.9% (inactive)
13 | Cc1ccc(-n2c(O)c(C=NCCN3CCOCC3)c(=O)[nH]c2=O)cc1 | 536 | -3.4% (inactive) | -17.4% (inactive) | 117% | -76.6% (inactive) | 147% | -0.809 | -1.16 | 1.01 | 6.04% (inactive) | -0.418 (inactive) | -4.9e-05 (inactive) | 0.00555 (inactive) | inactive | -5.09% (inactive) | 15.1% (inactive) | 25% (inactive)
14 | CC(C)C[C@H](NC(=O)[C@@H]1CCCN1C(=O)[C@@H](N)Cc1ccc(O)cc1)C(=O)NCC(N)=O (H-YPLG-NH2) | 621 | -3.8% (inactive) | -9.8% (inactive) | 103% | -65.3% (inactive) | 104% | -0.734 | -0.49 | -1.27 | 1.48% (inactive) | -0.471 (inactive) | -6.7e-05 (inactive) | 0.00565 (inactive) | inactive | -9.78% (inactive) | 2.09% (inactive) | 31.8% (inactive)
15 | C=CCn1c(O)c(C=NCCN(C)C)c(=O)[nH]c1=O | 342 | -5% (inactive) | -0.9% (inactive) | 97.7% | 9.5% (inactive) | 97.2% | 0.486 | -0.511 | -0.0175 | 19.3% (inactive) | -0.462 (inactive) | -0.000118 (inactive) | 0.00873 (inactive) | inactive | -19.1% (inactive) | -1.86% (inactive) | -11.3% (inactive)
16 | CCOC(=O)[C@@]1(C#N)[C@@H]2C=CC(C(N)=O)=CN2[C@@H](C(N)=O)[C@@H]1c1cccc(Cl)c1 | 359 | -11.1% (inactive) |  |  | -137% (inactive) | 133% | 1.68 | -1.47 | -0.2 | 11.4% (inactive) | -0.368 (inactive) | -1e-05 (inactive) | 0.00498 (inactive) | inactive | 24.1% (inactive) |  | 
17 | CCCCCCn1c(O)c(C=Nc2c(C)n(C)n(-c3ccccc3)c2=O)c(=O)[nH]c1=O | 335 | -9.2% (inactive) |  |  | -82.5% (inactive) | 152% | -0.0314 | 0.533 | 1.54 | -7.01% (inactive) | -0.359 (inactive) | -0.000298 (inactive) | 0.00815 (inactive) | inactive | 5.18% (inactive) |  | 
18 | CCCc1nc2ccccc2c(=O)n1-c1ccccc1OC | 587 | -5.2% (inactive) |  |  | -140% (inactive) | 134% | -0.589 | -0.508 | -0.325 | -4.78% (inactive) | -0.375 (inactive) | -2e-05 (inactive) | 0.00541 (inactive) | inactive | -2.29% (inactive) |  | 
19 | COc1ccc(Cn2c(O)c(C=NCCN3CCOCC3)c(=O)[nH]c2=O)cc1 | 587 | -0.9% (inactive) |  |  | 36.9% (inactive) | 166% | 0.642 | -0.606 | -0.227 | 19.3% (inactive) | -0.342 (inactive) | -2.7e-06 (inactive) | 0.00514 (inactive) | inactive | -7.73% (inactive) |  | 
20 | CCCCCCn1c(O)c(C=NCCCn2ccnc2)c(=O)[nH]c1=O | 654 | -20.1% (inactive) |  |  | 13.9% (inactive) | 134% | 1.42 | -1.88 | -0.817 | 2.71% (inactive) | -0.5 (inactive) | -2e-06 (inactive) | 0.0065 (inactive) | inactive | 13.6% (inactive) |  | 
21 | CC(=O)OC1(c2ccc(C)cc2)CN2CCC1c1ccccc12 (centres undefined) | 554 | -10% (inactive) |  |  | -198% (inactive) | 145% | 0.866 | 0.595 | 0.108 | 25.8% (inactive) | -0.502 (inactive) | -6.1e-05 (inactive) | 0.00515 (inactive) | inactive | 18.7% (inactive) |  | 
22 | CC1(C)CC(n2[nH]c(=O)c3c2NC(=O)CSC3c2ccccc2)CCO1 (centres undefined) | 532 | 10.5% (inactive) |  |  | -152% (inactive) | 128% | -0.163 | 0.684 | -0.467 | 1.75% (inactive) | -0.501 (inactive) | -2.3e-05 (inactive) | 0.00596 (inactive) | inactive | -16.8% (inactive) |  | 

From PubChem BioAssay
